Molecules are shown by their SMILES. Where “and” joins values, the source holds several entries; their conditions need not be identical. Identical values can stand only once. About 18,000 (4.4%) of roughly 410,000 compounds were called active. Not shown: some 7% with an inconclusive outcome. Only a selection was taken, and actives are over-represented in it overall. Values without a mark were called inactive. Cut-off read from the data, not from the text of the source: active = activity change below about -60%; inconclusive = no clear call, values can overlap the other calls; inactive = above about -39%.
% is set by controls: 0 for no effect and ±100 for the full control effect.

A short description of the assay: qHTS Assay for inhibitors of the human cytomegalovirus (HCMV). The settings on record: HFF cells, HCMV-luciferase reporter, 72 h; at 57.5 µM; active compounds read low. The method in brief: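 Two compound doses tested in HFFs infected with HCMV-luciferase, MOI 1 PFU/cell, 72 h at 37C. Lysate luminescence read with OneGlo; data normalized against buffer-only and 10uM Salinomycin inhibitor controls.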
On the technique in general: qHTS replaces the single test concentration by a dilution series.
In the case of `COc1cccc(OCCOc2cccc(/C=N/n3cnnc3)c2)c1`, the activity change, negative = inhibition was 27%.
The value for `COc1ccc(CCNC(=O)c2cn(C)c3ccc(S(=O)(=O)N(C)C4CCCCC4)cc3c2=O)cc1OC` was 7.75%.
Regarding `COc1cc(-c2nnn(CC(=O)NCc3ccccc3)n2)cc(OC)c1OC`, the activity change, negative = inhibition was 5.2% and 12.4%.
Under `Cc1cc(Cl)c(S(=O)(=O)Nc2ccc3c(c2)OCCO3)cc1OCC(N)=O` stands -65.5% (active).
As for `CCOc1ccc(C(=O)c2cn(Cc3ccc(F)cc3)c3ccc(F)cc3c2=O)cc1`, the activity change, negative = inhibition is -1.76%.
As for `CC(OC(=O)/C=C/c1ccccc1)C(=O)Nc1ccc(C(N)=O)cc1` (stereo not drawn), the activity change, negative = inhibition was -26.6%.
With `C=CCC1(CC=C)CCCN1C(=O)c1cc(COc2ccc(-n3cncn3)cc2)on1`, the activity change, negative = inhibition is -87.7% (active).
As to `CN(C)CCCNC(=O)/C=C/c1ccc(OCc2c(F)cccc2Cl)cc1`, the activity change, negative = inhibition was -62.7% (active).
The value for `COc1ccc(CNC(=O)Cc2coc3ccc(C(C)C)cc23)cc1` was -6.28%; that for `Cc1cc(C(=O)COc2ccccc2Cl)c(C)n1C1CC1` was -67.2% (active).
Under `Cc1nc(N2CCCCC2)sc1C=O` stands -68.8% (active); under `COc1ccc(N2C(=O)C(CC(=O)Nc3ccccc3)N(Cc3ccc(OC)c(OC)c3)C2=O)cc1` (stereo not drawn), 38.3%.
As for `Cc1c(Cl)cccc1-c1ccc(CNCCCSc2nnnn2C)o1`, the activity change, negative = inhibition was -0.502%.
As for `O=C(COC(=O)Cc1ccccc1F)NCCc1ccccc1`, the activity change, negative = inhibition was 106%.
Under `Cc1ccc(S(=O)(=O)c2cn(Cc3ccccc3)c3cc(N4CCCC4)c(F)cc3c2=O)c(C)c1` stands 10.5%; under `CCCCN(C)CCCNC(=O)CN1N=C(c2ccc(OC)cc2)CCC1=O`, -26.4%; under `COc1ccc(CNC(=O)c2ccc3c(c2)nc2n3CCOC2)c(OC)c1`, 2.67%.
Under `Cc1cc(C)nc(-n2nc(C)cc2NC(=O)c2ccc(F)cc2F)n1` stands -89.4% (active); under `O=C(CC(CC(=O)c1ccccc1)c1ccco1)c1ccccc1`, -38.2%.
Turning to `CCCN(CCC)CCNC(=O)c1ccc2c(c1)NC(=O)C(CS(=O)(=O)Cc1cccc(Br)c1)N2` (stereo not drawn), the activity change, negative = inhibition is -22.3%.
Under `CCOc1ccc(C(=O)Nc2ccc3nc4c(c(Nc5ccccc5OC)c3c2)CCCC4)cc1` stands -83.9% (active); under `CC(C)C(=O)Nc1nnc(SCC(=O)N2C(C)CCCC2C)s1` (stereo not drawn), -28.8%.
The value for `Cc1ccc(-n2c(SCC(=O)Nc3cccc(F)c3)nc3c(oc4ccccc43)c2=O)cc1C` was -8.05%; that for `Cc1ccsc1C1C(C#N)=C(N)OC2=C1C(=O)CC(C)C2` (stereo not drawn) was 68.7%.
`C[C@H](CO)N1C[C@H](C)[C@@H](CN(C)C(=O)Nc2ccccc2F)OCc2cn(nn2)CCCC1=O`: the activity change, negative = inhibition is -6.88%.
For the compound `COCCNS(=O)(=O)c1cc(-c2nn3c(C)nnc3c3ccccc23)ccc1C`, the activity change, negative = inhibition was 6.92%.
For `CC(C)COP(=O)(c1ccc(N(C)C)cc1)C(Nc1ccccc1)c1cccnc1` (stereo not drawn), the activity change, negative = inhibition is -101% (active).
For `COC(=O)CN1C(=O)CSc2ccc(S(=O)(=O)Nc3cc(C)ccc3C)cc21`, the activity change, negative = inhibition was -71.2% (active).
Regarding `Cc1cccc(N2CCN(C(=O)c3oc(=O)c4ccccc4c3-c3ccccc3)CC2)c1C`, the activity change, negative = inhibition was 4.74%.
Consider `COC(=O)c1cc(=O)n(-c2c(Cl)cc(C(F)(F)F)cc2Cl)[nH]1`, for which the activity change, negative = inhibition was 31.8%.
For the compound `S=C(NCC1COc2ccccc2O1)Nc1ccc(Br)cc1` (stereo not drawn), the activity change, negative = inhibition was -67.8% (active).
The value for `Cc1ccsc1CN(C(=O)c1oc2ccc(Br)cc2c1C)C1CCS(=O)(=O)C1` (stereo not drawn) was 30.1%; that for `O=C(CSc1oc(-c2ccccc2)nc1S(=O)(=O)c1ccc(Br)cc1)NC1CCCCC1` was 14%; that for `CCCn1nnnc1NCc1ccc(OC)cc1` was -30.2%.
For the compound `O=C(CC(c1cccs1)N1Cc2ccccc2C1=O)Nc1ccc(F)c(F)c1` (stereo not drawn), the activity change, negative = inhibition was -28.8%.
Under `Cc1cc(C)c(C(=O)CSc2nc(C)cc(=O)[nH]2)c(C)c1` stands 19%; under `Cn1c(=O)c(=O)n(C)c2cc(NC(=O)c3ccccc3Br)ccc21`, -5.7%; under `O=C(CCCN1C(=O)C(c2ccccc2)Oc2cccnc21)Nc1ccccc1Br` (stereo not drawn), 4.91%.
Take `CC(C)CC(=O)Nc1ccc(Cc2ccncc2)cc1`: the activity change, negative = inhibition is -32.9%.
The value for `CCS(=O)(=O)N1CCc2cc(C(=O)N3CCN(c4ccccc4OC)CC3)ccc21` was 10.3%.
`CCCc1nn2c(=O)cc(COC(=O)c3ccc(NC(=O)C(C)Oc4ccccc4)cc3)nc2s1` (stereo not drawn): the activity change, negative = inhibition was -18.3%.
The value for `O=C(CN1c2ccccc2S(=O)(=O)c2ccccc21)Nc1cccc(C(F)(F)F)c1` was 14.4%.
The value for `Cc1cc(C)c(NC(=O)Cn2c(SCC(=O)NCc3ccccc3)nc3ccccc32)c(C)c1` was -0.705%; that for `CCOc1ccc(CNC(=O)c2ccc3c(c2)nnn3C2CCCC2)cc1` was 27.9%; that for `O=C(Nc1ccc(O)c(-c2nc3ccccc3o2)c1)c1ccc(-c2cccc(Cl)c2)o1` was 11.5%.
The value for `CCc1ccc2oc(=O)cc(CN3CCCCC3C)c2c1` (stereo not drawn) was -19%; that for `COc1cc2[nH]c(=S)n(CCN3CCCCC3C)c(=O)c2cc1OC` (stereo not drawn) was -75.7% (active).
On to `CCOC(=O)c1cccc(NS(=O)(=O)c2cc(-c3cnc(C)o3)ccc2OC)c1`, for which the activity change, negative = inhibition was -8.81%.
The value for `CCCn1c(NCc2ccccc2F)nc2ccccc21` was 49.2%; that for `c1ccc2c(CSCc3nc4ccccc4[nH]3)cccc2c1` was -92.5% (active).
With `Cc1ccc(CNC(=O)Cn2c(=O)ccc3cc(S(=O)(=O)N4CCCC4)ccc32)cc1`, the activity change, negative = inhibition was -10.3%.
Under `Fc1ccccc1C(c1nnnn1Cc1ccc2c(c1)OCO2)N1CCN(Cc2ccccc2)CC1` (stereo not drawn) stands -2.67%.
The value for `CC1CCCCN1S(=O)(=O)c1ccc(F)c(C(=O)Nc2ccccc2C(F)(F)F)c1` (stereo not drawn) was 11%; that for `Cc1nn(C(=O)c2c(F)cccc2F)c(C)c1S(=O)(=O)N1CCOCC1` was 9.99%.
For the compound `CCOc1cc(C2C(C(=O)OC)=C(C)NC3=C2C(=O)c2ccccc23)ccc1O` (stereo not drawn), the activity change, negative = inhibition is -8.78%.
Under `O=C(CCc1ccc(S(=O)(=O)N2CCOCC2)cc1)Nc1ccc2ccccc2c1` stands -9.83%.
The value for `CCCN(CC(=O)Nc1ccccc1C)C(=O)c1cc(=O)[nH]c2ccccc12` was 42.9%; that for `Cc1ccccc1NC(=O)c1c(NC(=O)c2ccccc2F)sc2c1CCC(C)C2` (stereo not drawn) was -1.03%.
On to `CCNS(=O)(=O)c1ccc(NC(=O)CSc2nc(-c3ccco3)cc(C(F)(F)F)n2)cc1`, for which the activity change, negative = inhibition is 19.7%.
The value for `Oc1ccc(Br)cc1/C=N/Nc1ccccn1` was -97% (active); that for `COc1cc(OC)c2c(c1)OC(=O)CC2c1cc(OC)c(OC)c(OC)c1` (stereo not drawn) was -7.37%.
Regarding `CCOc1ccc2oc(C(=O)N(CC)CC(=O)Nc3ccc(NC(C)=O)cc3)c(C)c2c1`, the activity change, negative = inhibition is -18.7%.
For the compound `COc1ccccc1OCC(O)CN1CCOCC1` (stereo not drawn), the activity change, negative = inhibition was -100% (active).
Under `CCOC(=O)c1nnn(-c2nonc2-n2cccc2)c1CN1CCOCC1` stands -19.5%.
Under `Cc1ccccc1N1CC(C(=O)Nc2ccc3c(c2)OCO3)CC1=O` (stereo not drawn) stands 31.2%; under `COc1ccc(N2CCN(C(=O)CSCc3nc(-c4ccccc4Cl)oc3C)CC2)cc1`, -81.2% (active).
For `O=C(Nc1ccc(CN2CCOCC2)cc1)c1cc(Cl)ccc1Cl`, the activity change, negative = inhibition was -13.5%.
Consider `CC1C(=O)N(Cc2ccccc2)c2ccccc2N1C(=O)c1ccccc1` (stereo not drawn), for which the activity change, negative = inhibition is -73.6% (active).
Under `C=CCOc1ccc(C(=O)Nc2ccccc2C(=O)N2CCCC2)cc1` stands 3.09%; under `Cc1cc(C)cc(NC(=O)CCCc2nc(-c3ccccc3Cl)no2)c1`, -10.6%.
Under `CCOC(=O)CN1C(C(=O)c2ccccc2)=C(OC(=O)C(C)(C)C)c2ccccc2S1(=O)=O` stands -14%; under `COc1ccc(NC(=O)C2(C)Cc3c(-c4ccc(C(N)=O)cc4)ccnc3O2)cc1` (stereo not drawn), 32.9%.
Under `Cc1ccc(NC(=O)CCCn2c(=O)c3cccn3c3ccccc32)cc1Cl` stands 4.78%; under `CC(NCc1nc2ccccc2n1C)C12CC3CC(CC(C3)C1)C2` (stereo not drawn), -65.6% (active).
Consider `CCc1nn(CCCC(=O)NCc2ccccc2OC)c(=O)c2cc3occc3n12`, for which the activity change, negative = inhibition was 0.686%.
The value for `Cc1noc(/C=C/N(C)C)c1S(=O)(=O)N1CCCC(C(=O)Nc2cccc(F)c2)C1` (stereo not drawn) was 4.81%; that for `Fc1ccc(Cn2nnnc2C(c2cccs2)N2CCCCCC2)cc1` (stereo not drawn) was -74.3% (active).
As for `NC(=O)c1ccc(N2CCCC2)nc1`, the activity change, negative = inhibition was 9.29%.
Regarding `COc1cccc2c1cc1c(=O)n(CC(=O)N3CCN(c4ccccc4)CC3)nc(C)n12`, the activity change, negative = inhibition is 3.76%.
The value for `CCOc1cccc2c1N[C@@H](c1ccc(C(=O)O)cc1)[C@H]1CC=C[C@@H]21` was -5.85%; that for `Cc1nc2ccn(Cc3cccnc3)c(=O)c2cc1C(=O)N1CCN(c2ccccc2F)CC1` was 10.9%; that for `CCOC(=O)c1c(-c2ccc(C)cc2C)csc1NC(=O)CSc1nnnn1C` was -95.4% (active).
Under `O=C(c1ccc(CN2CCOCC2)cc1)N1CCN(c2ccccc2F)CC1` stands 16.2%; under `Cc1cccc(C2CC(=O)Oc3c2c(=O)n(C)c2ccccc32)c1` (stereo not drawn), 18.7%.
Under `CC(=O)N1CCN(c2ccc(NCc3ccc(C(C)C)cc3)cc2)CC1` stands -36.3%; under `COc1ccc(/C=C2/C(=O)N(c3ccccc3)N=C2C)c(OC)c1`, 67.9%; under `CCc1nc(C)cn1S(=O)(=O)c1cc([N+](=O)[O-])ccc1Cl`, -98.5% (active).
Turning to `C=CCC1(C#N)C(=S)NC(C)=C(C(=O)OCC)C1c1ccccc1` (stereo not drawn), the activity change, negative = inhibition is 21.2%.
